{"source": "paper PMC10668032", "about": "“Altered binding affinity of SIX1-Q177R correlates with enhanced WNT5A and WNT pathway effector expression in Wilms tumor”", "note": "Over roughly 33,000 sequences, “e-score” has its median near -0.053; the highest 2% begin near 0.38. What follows is part of a selection rich in the highest values, with near analogues and random picks from the rest.", "data": [{"target": "T1, SIX1 homeodomain (reference allele) (human, UniProt Q15475 108-198)", "T1 sequence": "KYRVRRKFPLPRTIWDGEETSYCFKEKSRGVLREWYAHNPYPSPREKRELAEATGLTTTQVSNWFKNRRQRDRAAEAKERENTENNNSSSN", "assay": "universal protein binding microarray; Universal all-10-mer PBM (8x60K, AMADID 030236), 300 nM GST-tagged protein, Alexa Fluor 488 anti-GST; buffer, salt, pH and temperature not stated (as in Berger); high values mean tight binding", "details": "protein: ivt; tags: N-terminal GST; dsDNA, one strand shown", "method_in_brief": "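GST-tagged homeodomains were made by in vitro transcription/translation and quantified by anti-GST western blot against a recombinant GST standard curve. They were applied in duplicate at 300 nM final concentration to universal 'all 10-mer' protein binding microarrays (8×60K format). Binding was quantified as 8-mer E-scores with the Universal PBM Analysis Suite.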", "units": {"binding signal": "E-score"}, "values": [{"sequence": "ATCACCAG", "binding signal": "0.166 ± 0.0324"}, {"sequence": "GAACCCGA", "binding signal": "0.19 ± 0.0702"}, {"sequence": "CGGAGATC", "binding signal": "0.322 ± 0.00475"}, {"sequence": "ATCCCCCG", "binding signal": "0.403 ± 0.00588"}, {"sequence": "GGCGATCA", "binding signal": "0.338 ± 0.00739"}, {"sequence": "TGGTATAA", "binding signal": "0.287 ± 0.0507"}, {"sequence": "CAGATCAC", "binding signal": "0.3666 ± 0.00216"}, {"sequence": "ACACCCTA", "binding signal": "0.31 ± 0.00433"}, {"sequence": "ATCGGATA", "binding signal": "0.423 ± 0.00904"}, {"sequence": "ATCCATCG", "binding signal": "0.246 ± 0.0374"}, {"sequence": "GAGTGATA", "binding signal": "0.447 ± 0.0268"}, {"sequence": "CACAATAC", "binding signal": "0.31 ± 0.0105"}, {"sequence": "GGATTGGA", "binding signal": "0.171 ± 0.00314"}, {"sequence": "GTATCGCA", "binding signal": "0.431 ± 0.0148"}, {"sequence": "ATATTACC", "binding signal": "0.259 ± 0.0572"}, {"sequence": "CTAGGATA", "binding signal": "0.356 ± 0.00923"}, {"sequence": "CCTCATCG", "binding signal": "0.185 ± 0.0079"}, {"sequence": "GCGATATA", "binding signal": "0.399 ± 0.0347"}, {"sequence": "GCGATCAC", "binding signal": "0.354 ± 0.0376"}, {"sequence": "GGATACAC", "binding signal": "0.405 ± 0.0186"}, {"sequence": "CAGGTAGA", "binding signal": "0.15 ± 0.00481"}, {"sequence": "ATATATAA", "binding signal": "0.298 ± 0.0548"}, {"sequence": "GATACACA", "binding signal": "0.3539 ± 0.00325"}, {"sequence": "CCGGTGTC", "binding signal": "0.431 ± 0.0182"}, {"sequence": "ATCATTTC", "binding signal": "0.1962 ± 0.00187"}, {"sequence": "GTGTAGTA", "binding signal": "0.185 ± 0.0109"}, {"sequence": "GTGGATCA", "binding signal": "0.4 ± 0.0347"}, {"sequence": "TGATCGCA", "binding signal": "0.171 ± 0.0248"}, {"sequence": "CAGATACG", "binding signal": "0.334 ± 0.0281"}, {"sequence": "CGATCTGA", "binding signal": "0.30169 ± 0.000148"}, {"sequence": "ATAGGGAT", "binding signal": "0.395 ± 0.00975"}, {"sequence": "ATCAGGAG", "binding signal": "0.188 ± 0.0305"}, {"sequence": "CTATCGCA", "binding signal": "0.186 ± 0.0165"}, {"sequence": "CGATGATC", "binding signal": "0.379 ± 0.019"}, {"sequence": "GAATCCCC", "binding signal": "0.23 ± 0.0451"}, {"sequence": "TATCTGAA", "binding signal": "0.153 ± 0.0196"}, {"sequence": "ACATATAG", "binding signal": "0.162 ± 0.052"}, {"sequence": "GCGTATTA", "binding signal": "0.161 ± 0.0688"}, {"sequence": "GTATTGAA", "binding signal": "0.213 ± 0.0401"}, {"sequence": "ATCATGTG", "binding signal": "0.328 ± 0.0175"}, {"sequence": "GCGTATCC", "binding signal": "0.369 ± 0.00641"}, {"sequence": "TATCTCGA", "binding signal": "0.248 ± 0.0332"}, {"sequence": "ATAAGTAT", "binding signal": "0.235 ± 0.0716"}, {"sequence": "CAATACGC", "binding signal": "0.198 ± 0.00389"}, {"sequence": "TAATACTA", "binding signal": "0.276 ± 0.0717"}, {"sequence": "TAGTATAA", "binding signal": "0.199 ± 0.033"}, {"sequence": "CATCCGCC", "binding signal": "0.237 ± 0.0769"}, {"sequence": "GTTAGATA", "binding signal": "0.248 ± 0.0413"}, {"sequence": "GATCGTGA", "binding signal": "0.229 ± 0.0511"}, {"sequence": "CGTATTAG", "binding signal": "0.174 ± 0.0547"}, {"sequence": "GATACGAA", "binding signal": "0.335 ± 0.00345"}, {"sequence": "GAGTGAGA", "binding signal": "0.234 ± 0.0134"}, {"sequence": "ATCGCATA", "binding signal": "0.287 ± 0.0238"}, {"sequence": "ATACTCTA", "binding signal": "0.268 ± 0.0991"}, {"sequence": "CGATACAG", "binding signal": "0.313 ± 0.044"}, {"sequence": "AGGGGATA", "binding signal": "0.425 ± 0.000834"}, {"sequence": "CCCGGATA", "binding signal": "0.424 ± 0.0139"}, {"sequence": "CTCGTGTA", "binding signal": "0.158 ± 0.00844"}, {"sequence": "GGCGGGGA", "binding signal": "0.174 ± 0.14"}, {"sequence": "GGATTACC", "binding signal": "0.271 ± 0.0437"}, {"sequence": "GATCGCAC", "binding signal": "0.253 ± 0.0507"}, {"sequence": "AGACACCC", "binding signal": "0.335 ± 0.0199"}, {"sequence": "ATGATAAT", "binding signal": "0.168 ± 0.0146"}, {"sequence": "ACTATATC", "binding signal": "0.367 ± 0.0339"}, {"sequence": "AGATCCAA", "binding signal": "0.204 ± 0.00278"}, {"sequence": "CGACAGAA", "binding signal": "0.153 ± 0.115"}, {"sequence": "AGTTATCC", "binding signal": "0.295 ± 0.00593"}, {"sequence": "CCCTTCTC", "binding signal": "0.274 ± 0.0318"}, {"sequence": "TGGATACA", "binding signal": "0.351 ± 0.0427"}, {"sequence": "GCGGATCA", "binding signal": "0.448 ± 0.00571"}, {"sequence": "ATCGCTAG", "binding signal": "0.279 ± 0.0337"}, {"sequence": "CAGTATCG", "binding signal": "0.4353 ± 0.00267"}, {"sequence": "CAAGTATC", "binding signal": "0.378 ± 0.0659"}, {"sequence": "CGATCAGA", "binding signal": "0.192 ± 0.0121"}, {"sequence": "ATACTTTA", "binding signal": "0.261 ± 0.0614"}, {"sequence": "CTGATATC", "binding signal": "0.465 ± 0.0148"}, {"sequence": "AAGATACC", "binding signal": "0.426 ± 0.0219"}, {"sequence": "ATCAATCA", "binding signal": "0.221 ± 0.00233"}, {"sequence": "AGGTAGAT", "binding signal": "0.2625 ± 0.00214"}, {"sequence": "AATATCCG", "binding signal": "0.317 ± 0.0622"}, {"sequence": "CTATATTA", "binding signal": "0.152 ± 0.0427"}, {"sequence": "GCGGATGA", "binding signal": "0.171 ± 0.0144"}, {"sequence": "ACCCGTAG", "binding signal": "0.156 ± 0.0429"}, {"sequence": "TCTACCCA", "binding signal": "0.221 ± 0.0189"}, {"sequence": "GATGGGGA", "binding signal": "0.191 ± 0.049"}, {"sequence": "AACACCAT", "binding signal": "0.173 ± 0.0172"}, {"sequence": "ATCTCGGC", "binding signal": "0.164 ± 0.0197"}, {"sequence": "GGGTATGA", "binding signal": "0.27 ± 0.0161"}, {"sequence": "ATCGGACA", "binding signal": "0.237 ± 0.0182"}, {"sequence": "ACTCGTAT", "binding signal": "0.205 ± 0.0218"}, {"sequence": "AAAGGATC", "binding signal": "0.279 ± 0.0681"}, {"sequence": "GTATCACA", "binding signal": "0.476 ± 0.00651"}, {"sequence": "ATAGTACG", "binding signal": "0.209 ± 0.0147"}, {"sequence": "AATACTGC", "binding signal": "0.162 ± 0.0355"}, {"sequence": "AGTATACC", "binding signal": "0.389 ± 0.0206"}, {"sequence": "GAGATACC", "binding signal": "0.44068 ± 0.000332"}, {"sequence": "GAGTATCC", "binding signal": "0.4205 ± 0.00087"}, {"sequence": "CGAGATAC", "binding signal": "0.381 ± 0.00544"}, {"sequence": "CCGTATAG", "binding signal": "0.239 ± 0.00962"}, {"sequence": "GGAATACC", "binding signal": "0.295 ± 0.024"}, {"sequence": "CATAGATA", "binding signal": "0.259 ± 0.0781"}, {"sequence": "ATACCAAA", "binding signal": "0.317 ± 0.0247"}, {"sequence": "AGTTGATC", "binding signal": "0.23 ± 0.0154"}, {"sequence": "ATATCTTA", "binding signal": "0.345 ± 0.0615"}, {"sequence": "CTATACGC", "binding signal": "0.215 ± 0.0251"}, {"sequence": "AGGTATAC", "binding signal": "0.4 ± 0.0358"}, {"sequence": "GTGTATTA", "binding signal": "0.271 ± 0.032"}, {"sequence": "GCGGATCC", "binding signal": "0.348 ± 0.0564"}, {"sequence": "GACACCTA", "binding signal": "0.3565 ± 0.0024"}, {"sequence": "CATCCTAC", "binding signal": "0.157 ± 0.0313"}, {"sequence": "AATACATA", "binding signal": "0.242 ± 0.0372"}, {"sequence": "AAGATATG", "binding signal": "0.303 ± 0.0441"}]}]}
